Test results reported in paper PMC8384837, “Expanding the binding specificity for RNA recognition by a PUF domain”.

Columns and labels:
Experiment in all cases: yeast three-hybrid, YBZ-1, SC-Leu-His + 0.5 mM 3-AT, 4 days
Conditions in all cases: tags: N-Gal4 AD-HA kept; label: inside an RPR1-promoter hybrid RNA with tandem MS2 sites; ssRNA
PUM1 PUF domain R1-KYI = PUM1 PUF domain R1-KYI (Homo sapiens, UniProt Q14671 828-1176, S863K;R864Y;Q867I)
Outline: (§1)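 Pumilio-1 PUF domain libraries, randomized at the three base-contacting residues of each repeat, were co-expressed with matching RNA elements from a centromeric plasmid in strain YBZ-1, which carries a LexA–MS2 coat fusion and a HIS3 reporter. Transformants grew for four days on SC-Leu (input) or on SC-Leu-His + 0.5 mM 3-AT (selection), and the repeat regions were PCR-amplified and Illumina-sequenced. The interaction score is the log change in variant frequency from input to selection. That logarithm is base 2, with a pseudocount of 1 where a variant was absent.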

PUM1 PUF domain R1-MYR = PUM1 PUF domain R1-MYR (Homo sapiens, UniProt Q14671 828-1176, S863M;R864Y;Q867R)
Outline: as §1

PUM1 PUF domain R5-SGS = PUM1 PUF domain R5-SGS (Homo sapiens, UniProt Q14671 828-1176, C1007S;R1008G;Q1011S)
Outline: as §1

PUM1 PUF domain R5-RRC = PUM1 PUF domain R5-RRC (Homo sapiens, UniProt Q14671 828-1176, C1007R;Q1011C)
Outline: as §1

PUM1 PUF domain R3-PWG = PUM1 PUF domain R3-PWG (Homo sapiens, UniProt Q14671 828-1176, C935P;R936W;Q939G)
Outline: as §1

PUM1 PUF domain R3-TRA = PUM1 PUF domain R3-TRA (Homo sapiens, UniProt Q14671 828-1176, C935T;Q939A)
Outline: as §1

PUM1 PUF domain R3-AWG = PUM1 PUF domain R3-AWG (Homo sapiens, UniProt Q14671 828-1176, C935A;R936W;Q939G)
Outline: as §1

PUM1 PUF domain R6-GFE = target: T1, PUM1 PUF domain R6-GFE (Homo sapiens, UniProt Q14671 828-1176, N1043G;Y1044F;Q1047E)
T1 sequence: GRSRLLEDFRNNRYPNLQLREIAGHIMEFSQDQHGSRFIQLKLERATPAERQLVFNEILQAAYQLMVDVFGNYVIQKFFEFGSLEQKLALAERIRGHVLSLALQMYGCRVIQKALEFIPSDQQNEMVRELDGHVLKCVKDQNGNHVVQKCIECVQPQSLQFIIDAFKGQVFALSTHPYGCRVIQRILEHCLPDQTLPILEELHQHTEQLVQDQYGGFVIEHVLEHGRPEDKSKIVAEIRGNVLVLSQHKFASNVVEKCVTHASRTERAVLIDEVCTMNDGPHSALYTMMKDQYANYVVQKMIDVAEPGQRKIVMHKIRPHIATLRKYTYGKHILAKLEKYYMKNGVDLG
Outline: as §1

PUM1 PUF domain R7-LNA = PUM1 PUF domain R7-LNA (Homo sapiens, UniProt Q14671 828-1176, S1079L;E1083A)
Outline: as §1

PUM1 PUF domain R7-GGR = PUM1 PUF domain R7-GGR (Homo sapiens, UniProt Q14671 828-1176, S1079G;N1080G;E1083R)
Outline: as §1

PUM1 PUF domain R3-RAH = PUM1 PUF domain R3-RAH (Homo sapiens, UniProt Q14671 828-1176, C935R;R936A;Q939H)
Outline: as §1

Sequence: GGCUAGAACUAGUGGAUCCCCCGGCGCCCGGCGGCUCGAGCCCGGGUAAGUGUAAAUCGUCUGCAUGCCGCCGGGCGCCAUGCCUGCAGGUCGACUCUAGAAAACAUG
- binding signal (PUM1 PUF domain R1-KYI): 4.65 log2 enrichment (interaction score)
- binding signal (PUM1 PUF domain R1-MYR): 3.82 log2 enrichment (interaction score)

Sequence: GGCUAGAACUAGUGGAUCCCCCGGCGCCCGGCGGCUCGAGCCCGGGUAAGUGUGAAUAGUCUGCAUGCCGCCGGGCGCCAUGCCUGCAGGUCGACUCUAGAAAACAUG
- binding signal (PUM1 PUF domain R5-SGS): 2.71 log2 enrichment (interaction score)
- binding signal (PUM1 PUF domain R5-RRC): 1.37 log2 enrichment (interaction score)

Sequence: GGCUAGAACUAGUGGAUCCCCCGGCGCCCGGCGGCUCGAGCCCGGGUAAGUGUAAGUAGUCUGCAUGCCGCCGGGCGCCAUGCCUGCAGGUCGACUCUAGAAAACAUG
- binding signal (PUM1 PUF domain R3-PWG): 2.38 log2 enrichment (interaction score)
- binding signal (PUM1 PUF domain R3-TRA): 0.89 log2 enrichment (interaction score)
- binding signal (PUM1 PUF domain R3-AWG): 0.66 log2 enrichment (interaction score)

Sequence: GGCUAGAACUAGUGGAUCCCCCGGCGCCCGGCGGCUCGAGCCCGGGUAAGUGGAAAUAGUCUGCAUGCCGCCGGGCGCCAUGCCUGCAGGUCGACUCUAGAAAACAUG
- binding signal (PUM1 PUF domain R6-GFE): 5.67 log2 enrichment (interaction score)

Sequence: GGCUAGAACUAGUGGAUCCCCCGGCGCCCGGCGGCUCGAGCCCGGGUAAGUUUAAAUAGUCUGCAUGCCGCCGGGCGCCAUGCCUGCAGGUCGACUCUAGAAAACAUG
- binding signal (PUM1 PUF domain R7-LNA): 4.5 log2 enrichment (interaction score)
- binding signal (PUM1 PUF domain R7-GGR): 3.28 log2 enrichment (interaction score)

Sequence: GGCUAGAACUAGUGGAUCCCCCGGCGCCCGGCGGCUCGAGCCCGGGUAAGUGUAAUUAGUCUGCAUGCCGCCGGGCGCCAUGCCUGCAGGUCGACUCUAGAAAACAUG
- binding signal (PUM1 PUF domain R3-PWG): 2.22 log2 enrichment (interaction score)
- binding signal (PUM1 PUF domain R3-TRA): 0.43 log2 enrichment (interaction score)
- binding signal (PUM1 PUF domain R3-AWG): 0.35 log2 enrichment (interaction score)
- binding signal (PUM1 PUF domain R3-RAH): 3.61 log2 enrichment (interaction score)
